Potency data for 38 compounds are collected here from PubChem BioAssay (NCATS).

SMILES strings stand for the structures. Records with an inconclusive call do not appear. A call without a number means that no potency is given here. Active and inactive are the calls of the source. Calls follow the shape of the dose curve; as a rule, active = well fitted curve in the direction sought with a large enough effect; inconclusive = small, poorly fitted or top-dose-only effect, or another doubt; inactive = no such curve, though single readings can be large; an effect the other way counts as inactive or inconclusive.

Assay [1] in a line: Primary qHTS for small molecule stabilizers of the endoplasmic reticulum resident proteome: Secreted ER Calcium Modulated Protein (SERCaMP) assay (AID 1508630). The settings on record: SH-SY5Y GLuc-SERCaMP (Gaussia luciferase released on ER calcium loss) secretion, thapsigargin, luminescence; series mostly up to 38.4 µM. In a few lines: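 The SH-SY5Y reporter protocol was run at 3 concentrations up to 38.3 uM (primary) or 11 concentrations (follow-up): 16 h compound, 100 nM thapsigargin for 4 h, then extracellular luciferase luminescence.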

Assay [2] is described as follows: Counterscreen qHTS for small molecule stabilizers of the endoplasmic reticulum resident proteome: GLuc-NoTag assay (AID 1508627).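 Also: SH-SY5Y cells given compound then 100 nM thapsigargin to empty ER calcium.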 As to conditions: Gaussia luciferase NoTag secretion counterscreen, luminescence, thapsigargin 100 nM for final 4 h; series mostly up to 76.4 µM. In short, it runs like this: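 Counterscreen line: SH-SY5Y-GLuc-NoTag cells, treated with compound 19 hr before a 4 hr, 100 nM thapsigargin calcium depletion. Secreted Gaussia luciferase in the medium was measured by luminescence after coelenterazine was added (0.07x final), with cells unlysed.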

In assay [3] the target is Calcium and integrin-binding protein 1 (Homo sapiens) (UniProt Q99828). Put plainly: Primary qHTS for Identification of Calcium Integrin Binding Protein 1 (CIB1) Competitor (AID 1508620).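 Also: GST tagged CIB1 binding a fluorescein labelled alphaIIb integrin peptide tracer; top concentration of the series differs between compounds.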 As to conditions: CIB1-GST / FITC-alphaIIb peptide fluorescence polarization; series mostly up to 57.7 µM. In a few lines:
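CIB1-GST (1 uM final) and compound incubated 15 min at room temperature before adding FITC-alphaIIb peptide tracer (100 nM final). Competition for binding read by fluorescence polarization (ex 480, em 540) after another 15 min at room temperature.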

Sequence of Calcium and integrin-binding protein 1 (Homo sapiens) (Q99828 whole entry, looked up): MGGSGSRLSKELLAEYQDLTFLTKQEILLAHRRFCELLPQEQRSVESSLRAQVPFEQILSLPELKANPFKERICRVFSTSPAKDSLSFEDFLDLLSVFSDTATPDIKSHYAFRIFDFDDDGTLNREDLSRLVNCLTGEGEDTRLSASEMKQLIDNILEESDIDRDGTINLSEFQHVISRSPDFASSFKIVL

For `CN(CC=CC#CC(C)(C)C)Cc1cccc2ccccc12`, the Potency entry in assay [1] was “inactive”. As to `C[C@@H](O[C@H]1OCCN(Cc2n[nH]c(=O)[nH]2)[C@@H]1c1ccc(F)cc1)c1cc(C(F)(F)F)cc(C(F)(F)F)c1`, in assay [1], the Potency entry is “inactive”.

As for `COc1cc2c(cc1OC)[C@@H]1Cc3ccc(OC)c(OC)c3CN1CC2`, the Potency result in assay [1] was “inactive”. The same measure, in the same setting: with `O=C(NC[C@H](O)CO)c1ccncc1Nc1ccc(I)cc1F` the entry was “inactive”; with `NCc1c[nH]c(=S)n1[C@H]1CCc2c(F)cc(F)cc2C1`, “inactive”. On the same count and under the same terms, for `Cc1ccc(S(=O)(=O)Nc2nc3ccccc3nc2Nc2ccc3nsnc3c2)cc1` the value was “inactive”. Same read-out and setting: for `CC1=C[C@@H]2[C@@H]([C@@H](O)C[C@@]3(C)[C@H]2C[C@@H](C)[C@]3(O)C(=O)CO)[C@@]2(C)Cc3cnn(-c4ccccc4)c3C=C12` the value was “inactive”. For the compound `CC=C(C(=CC)c1ccc(O)cc1)c1ccc(O)cc1`, in assay [1], the Potency result was “inactive”. On the same count and under the same terms, for `CCCCc1ccc(NS(=O)(=O)c2ccc(C)c(C(=O)N3CCN(c4cccc(C)c4C)CC3)c2)cc1` the value was “inactive”; for `O=C(O)C1=NC(C(=O)O)CC(C=CN2c3cc(O)c(OC4OC(CO)C(O)C(O)C4O)cc3CC2C(=O)O)=C1` (configuration not stated), “inactive”; for `CCOc1ccccc1N=Nc1c(C)[nH]n(-c2nc(-c3ccccc3)cs2)c1=O`, “inactive”. The same measure, in the same setting: with `CNC1[C@H](O)C(O[C@@H]2C(O)C(O[C@H]3O[C@H]([C@@H](C)NC)CC[C@H]3N)[C@@H](N)C[C@H]2N)OC[C@]1(C)O` (some centres not stated) the entry was “inactive”. Consider `CN1CCC[C@H]1CCO[C@](C)(c1ccccc1)c1ccc(Cl)cc1`, for which the Potency entry in assay [2] is “inactive”. In the case of `CCC(=C(CC)c1ccc(O)cc1)c1ccc(O)cc1`, the Potency entry in assay [1] was “inactive”. On the same count and under the same terms, with `Nc1ccn([C@@H]2O[C@H](CO)[C@@H](O)[C@H]2O)c(=O)n1` the entry was “inactive”. For the compound `CN(C)c1ccccc1CN1CCCN(Cc2ccccc2N(C)C)C1c1ccncc1`, the Potency entry in assay [3] and in assay [1] was “inactive” each time. For the compound `O=c1[nH]c(=O)n([C@H]2C[C@@H](O)[C@@H](CO)O2)cc1I`, the Potency entry in assay [1] is “inactive”.

On to `Cc1cnc(-c2cc(N3CCN(C(=O)CCS(C)(=O)=O)CC3)ncc2Cl)c(C)c1`, for which the Potency result in assay [1] is “inactive”. Same read-out and setting: for `O=C1C(CCC(O)c2ccc(F)cc2)C(c2ccc(O)cc2)N1c1ccc(F)cc1` (configuration not stated) the value was “inactive”. In the case of `Cc1ccc2c(=O)c3cccc(CC(=O)O)c3oc2c1C`, the Potency result in assay [1] is “inactive”. Turning to `COc1cc(C=CC(=O)O)ccc1O`, in assay [1], the Potency result is “inactive”. Consider `Cc1cc2c(cc1C1(c3ccc(C(=O)O)cn3)CC1)C(C)(C)CCC2(C)C`, for which the Potency result in assay [1] is “inactive”.

For the compound `COc1cc(Cl)cn2c(-c3cccc(NC4CNC4)n3)cnc12`, the Potency result in assay [1] was “inactive”. The same measure, in the same setting: with `COc1ccc(-c2cc(=O)c3c(O)cc(O[C@@H]4O[C@H](CO[C@@H]5O[C@@H](C)[C@H](O)[C@@H](O)[C@@H]5O)[C@@H](O)[C@H](O)[C@@H]4O)cc3o2)cc1O` the entry was “inactive”.

Take `CC[C@H](NC(=O)[C@H](C)NC)C(=O)N1C[C@@H](O)C[C@H]1Cc1c(-c2[nH]c3cc(F)ccc3c2C[C@H]2C[C@H](O)CN2C(=O)[C@H](CC)NC(=O)[C@H](C)NC)[nH]c2cc(F)ccc12`: the Potency result in assay [3] and in assay [1] was “inactive” in each case. Regarding `C=CC[N+]1([C@H]2C[C@H]3[C@@H]4CC[C@H]5C[C@H](O)[C@@H](N6CCOCC6)C[C@]5(C)[C@@H]4CC[C@]3(C)[C@H]2OC(C)=O)CCCC1`, in assay [1], the Potency result was “inactive”. For `CC1=C(CC(=O)O)c2cc(F)ccc2C1=Cc1ccc(S(C)=O)cc1` (configuration not stated), in assay [1], the Potency result is “inactive”. The same measure, in the same setting: with `CCNC(=O)Nc1ccc(Oc2ncnc(N)c2C=NOC)cc1Cl` the entry was “inactive”; with `CCC=CC[C@H]1C(=O)CC[C@@H]1CC(=O)OC`, “inactive”; with `Cc1c(-c2cccc3c(CCCOc4cccc5ccccc45)c(C(=O)O)n(Cc4cccnc4)c23)c(COc2ccc(N3CCN([S+](=O)([O-])N(C)C)CC3)cc2)nn1C`, “inactive”. On the same count and under the same terms, for `COc1cc([C@H]2Oc3cc([C@H]4Oc5cc(O)cc(O)c5C(=O)[C@H]4O)ccc3O[C@H]2CO)ccc1O` the value was “inactive”.

`CCC(=O)OCC(=O)[C@@]1(OC(=O)CC)[C@@H](C)C[C@@H]2[C@H]3CCC4=CC(=O)C=C[C@]4(C)[C@@]3(F)[C@@H](O)C[C@@]21C`: the Potency result in assay [3] and in assay [1] was “inactive” each time. As to `Cc1c(C(=O)Nc2ccc(N3C[C@@H](C)O[C@@H](C)C3)nc2)cccc1-c1ccc(OC(F)(F)F)cc1`, the Potency entry in assay [1] is “inactive”. Still for that read-out and setting: with `C=CC(=O)Nc1cccc(Sc2nc(Nc3ccc(N4CCN(C)CC4)cc3)ncc2Cl)c1` the entry was “inactive”. The same measure, in the same setting: for `NC1(C(=O)N[C@@H](CCO)c2ccc(Cl)cc2)CCN(c2ncnc3[nH]ccc23)CC1` the value was “inactive”; for `COc1c(C)c2c(c(O)c1CC=C(C)CCC(=O)O)C(=O)OC2`, “inactive”. With `CN[C@H]1[C@@H](O[C@@H]2[C@H](O[C@@H]3[C@@H](O)[C@@H](O)[C@@H](N=C(N)N)[C@@H](O)[C@@H]3N=C(N)N)O[C@H](C)[C@@]2(O)C=O)O[C@@H](CO)[C@@H](O)[C@H]1O`, in assay [1], the Potency entry is “inactive”. Regarding `C[C@H](CCC(=O)O)[C@H]1CC[C@H]2[C@H]3[C@@H](CC[C@]12C)[C@@]1(C)CC[C@@H](O)C[C@H]1C[C@@H]3O`, the Potency entry in assay [3] and in assay [1] was “inactive” in each case.
